The structures appear in SMILES notation. “And” between values parts separate entries of the source, which are not always exact repeats. Equal values may be shown once. Results filed as inconclusive are left out. Entries that show only a call come without a potency. Some structures have more than one record in an assay (separate samples or runs), and their calls can disagree. The source made the active and inactive calls. Unless noted, calls come from the whole dose curve; as a rule, active = well fitted inhibition curve with a large enough effect in the repeat runs; inconclusive = weak or mixed curves; inactive = no such curve, though single readings can be large or run the other way.
Potency is the fitted concentration of half-maximal effect.

Sequence of Acetylcholinesterase (Homo sapiens) (P22303 whole entry, looked up): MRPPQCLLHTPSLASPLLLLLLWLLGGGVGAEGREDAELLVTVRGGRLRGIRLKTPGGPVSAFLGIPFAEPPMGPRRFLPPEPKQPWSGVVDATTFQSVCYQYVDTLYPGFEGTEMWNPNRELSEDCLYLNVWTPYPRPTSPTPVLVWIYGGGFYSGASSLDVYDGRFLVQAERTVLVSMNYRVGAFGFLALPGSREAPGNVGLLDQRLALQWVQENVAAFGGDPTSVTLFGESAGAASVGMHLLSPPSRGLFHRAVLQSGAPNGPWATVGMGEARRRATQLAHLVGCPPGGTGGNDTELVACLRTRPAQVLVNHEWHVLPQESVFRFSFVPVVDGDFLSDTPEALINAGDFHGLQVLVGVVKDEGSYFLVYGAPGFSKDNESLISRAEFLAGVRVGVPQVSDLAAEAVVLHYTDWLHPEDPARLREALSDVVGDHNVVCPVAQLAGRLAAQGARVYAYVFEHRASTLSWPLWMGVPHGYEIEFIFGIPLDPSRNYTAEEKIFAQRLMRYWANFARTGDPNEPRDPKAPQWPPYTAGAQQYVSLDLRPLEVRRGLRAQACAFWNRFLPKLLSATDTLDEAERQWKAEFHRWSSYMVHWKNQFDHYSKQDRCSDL
Sequence of Cytochrome P450 2D6 (Homo sapiens) (P10635 whole entry, looked up): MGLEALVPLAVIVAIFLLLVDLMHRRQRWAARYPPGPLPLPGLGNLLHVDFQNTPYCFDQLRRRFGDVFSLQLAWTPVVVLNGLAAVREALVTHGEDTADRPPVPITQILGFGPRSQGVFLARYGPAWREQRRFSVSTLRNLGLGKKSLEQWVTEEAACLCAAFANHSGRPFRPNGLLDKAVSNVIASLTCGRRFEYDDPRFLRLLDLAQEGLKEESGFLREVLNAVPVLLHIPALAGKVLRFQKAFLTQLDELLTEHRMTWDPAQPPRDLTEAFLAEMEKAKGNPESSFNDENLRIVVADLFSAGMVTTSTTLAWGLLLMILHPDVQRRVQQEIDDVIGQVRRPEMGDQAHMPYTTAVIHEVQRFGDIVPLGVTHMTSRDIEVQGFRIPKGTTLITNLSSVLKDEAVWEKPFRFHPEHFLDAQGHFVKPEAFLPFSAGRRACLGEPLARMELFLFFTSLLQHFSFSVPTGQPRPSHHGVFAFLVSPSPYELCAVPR

One test concerns the target Acetylcholinesterase (Homo sapiens) (UniProt P22303). In words: Acetylcholinesterase (AChE) small molecule antagonists: enzyme-based qHTS assay with human liver microsomes (AID 1347399; calls by dose curve; note: nearly all actives have a fitted effect of over 60% in size). The following applies: Potency: qHTS inhibition; series mostly up to 115 µM. The method, boiled down:
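Recombinant human AChE (50 mU/mL in the enzyme mix) and human liver microsomes (0.25 mg/mL final) were preincubated with compound and NADPH (0.25 mg/mL final) for 30 min at 37 C. Acetylthiocholine/DTNB was then added; thiocholine was read colorimetrically after 10 min at room temperature.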
As to `CN1C(=O)CCS(=O)(=O)C1c1ccc(Cl)cc1` (centres undefined), the Potency result is “inactive”. For the compound `CNc1cnn(-c2cccc(C(F)(F)F)c2)c(=O)c1Cl`, the Potency entry is “inactive”.

For `CC(C)c1cccc(C(C)C)c1O`, the Potency result is “inactive”. As for `Cc1cccc(N)c1C`, the Potency result was “inactive”.

Regarding `CCOc1ccc(N)cc1`, the Potency entry is “inactive”.

Take `O=[N+]([O-])c1ccc(Cl)c(Cl)c1`: the Potency entry is “inactive”.

As for `OCC(O)CCl` (centres undefined), the Potency result is “inactive”.

With `FC(F)(F)c1ccc(Cl)cc1`, the Potency entry is “inactive”. Take `COc1nc(NC(C)C)nc(NC(C)C)n1`: the Potency entry is “inactive”. Still for that read-out and setting: next, `CCCCC(CC)C(=O)Cl` (centres undefined): “inactive”; `CCOP(=S)(OCC)Oc1ccc([N+](=O)[O-])cc1`: 905 nM (active) and 616 nM (active). `Nc1ncc([N+](=O)[O-])s1`: the Potency result is “inactive”. On the same count and under the same terms, next, `CC12CC1(C)C(=O)N(c1cc(Cl)cc(Cl)c1)C2=O` (centres undefined): “inactive”; `Sc1ccccc1`: “inactive”. In the case of `Cc1ccc(O)c(C)c1`, the Potency result was “inactive”. The same measure, in the same setting: next, `CC(C)CCCCCCOC(=O)c1ccccc1C(=O)OCCCCCCC(C)C`: “inactive”; `O=[N+]([O-])c1ccc(Cl)cc1`: “inactive”.

As to `Cl[C@H]1OCCO[C@@H]1Cl`, the Potency result was “inactive”. As for `ClC(Cl)c1ccccc1`, the Potency entry was “inactive”.

Turning to `CSc1nnc(C(C)(C)C)c(=O)n1N`, the Potency entry was “inactive”.

Another test deals with Cytochrome P450 2D6 (Homo sapiens) (UniProt P10635). In words: Cytochrome P450 Family 2 Subfamily D Member 6 (CYP2D6) small molecule antagonists: luciferase reporter qHTS assay (AID 1671196). Note: nearly all actives have a fitted effect of over 50% in size. Particulars: P450-Glo CYP2D6 enzyme assay, luciferin luminescence, 1 h; series mostly up to 115 µM. The gist of the method:
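Luminescence (RLU), read 20 min after detection reagent, indicated CYP2D6 conversion of proluciferin to luciferin during a 1 h NADPH-dependent reaction at room temperature.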
Background: In a reporter assay the amount or activity of a reporter protein is the signal.
On to `CN1C(=O)CCS(=O)(=O)C1c1ccc(Cl)cc1` (centres undefined), for which the Potency entry is “inactive”. In the case of `Cc1ccccc1N`, the Potency result is “inactive and 40.7 µM (active)”.

`COc1cc(-c2ccc(N)c(OC)c2)ccc1N`: the Potency was 40.1 µM (active) and 39.5 µM (active) and 34 µM (active). Same read-out and setting: the entry for `CNc1cnn(-c2cccc(C(F)(F)F)c2)c(=O)c1Cl` is “inactive”; for `Cc1cccc(N)c1C` it is 71 µM (active).

For the compound `CCOc1ccc(N)cc1`, the Potency was 31.8 µM (active) and 39.9 µM (active). For `O=[N+]([O-])c1ccc(Cl)c(Cl)c1`, the Potency entry is “inactive”.

With `CNC(=O)O/N=C/C(C)(C)SC`, the Potency result was “inactive”.

On to `OCC(O)CCl` (centres undefined), for which the Potency entry is “inactive”. Turning to `FC(F)(F)c1ccc(Cl)cc1`, the Potency entry is “inactive”. With `CCCCCCCCCCCCCCCCCC(=O)O`, the Potency was 35.3 µM (active) and inactive. Take `COc1nc(NC(C)C)nc(NC(C)C)n1`: the Potency result was “inactive”. With `CCCCC(CC)C(=O)Cl` (centres undefined), the Potency entry is “inactive”. Turning to `Nc1ncc([N+](=O)[O-])s1`, the Potency entry was “inactive”. In the case of `CC12CC1(C)C(=O)N(c1cc(Cl)cc(Cl)c1)C2=O` (centres undefined), the Potency entry was “inactive”. Still for that read-out and setting: the entry for `Sc1ccccc1` is “inactive”. In the case of `Cc1ccc(O)c(C)c1`, the Potency entry is “inactive”. Turning to `CC(C)CCCCCCOC(=O)c1ccccc1C(=O)OCCCCCCC(C)C`, the Potency result is “inactive”. Consider `CNC(=O)O/N=C/C(C)(C)S(C)(=O)=O`, for which the Potency entry is “inactive”.

In the case of `O=[N+]([O-])c1ccc(Cl)cc1`, the Potency entry was “inactive”.

On to `Cl[C@H]1OCCO[C@@H]1Cl`, for which the Potency is 19.6 µM (active). In the case of `Cc1ccc(N)cc1`, the Potency was 5.06 µM (active) and 25.2 µM (active). In the case of `Nc1ccc(N)cc1`, the Potency was 39.9 µM (active). For `CSc1nnc(C(C)(C)C)c(=O)n1N`, the Potency is 31.4 µM (active).
